About 79,000 compounds went through this panel and 15% of them were active in at least one assay; those are over-represented in the sample as a whole. Rule as the data show it: active = growth inhibition above about 70%; inactive = the rest.
How the values were obtained:
[1] = NCI Yeast Anticancer Drug Screen. Data for the rad50 strain (AID 155);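 also: 0% = growth of vehicle-only cultures of the same strain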; conditions: S. cerevisiae rad50 strain growth inhibition; at 50.0 µM; hits give high values
Outline: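 Vehicle-treated cultures provide the reference for the growth inhibition reported for compound-exposed, repair-deficient yeast.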

[2] = NCI Yeast Anticancer Drug Screen. Data for the mec2-1 strain (AID 157); conditions: S. cerevisiae mec2-1 strain, at 50.0 µM, hits give high values
Outline: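 Each compound was tested on mec2-1 yeast, a strain altered in DNA damage repair or cell cycle control. Growth inhibition is reported relative to vehicle.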

[3] = NCI Yeast Anticancer Drug Screen. Data for the sgs1 mgt1 strain (AID 161);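 also: 0% = growth of cultures given vehicle only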; conditions: S. cerevisiae sgs1 mgt1 strain, at 50.0 µM, hits give high values
Outline: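 Inhibition of yeast growth, normalised to vehicle-treated controls, is reported for a strain bearing genetic alterations in DNA damage repair.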

[4] = NCI Yeast Anticancer Drug Screen. Data for the cln2 rad14 strain (AID 165);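 also: 0% = growth equal to vehicle treated cultures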; conditions: S. cerevisiae cln2 rad14 strain, at 50.0 µM, hits give high values
Outline: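 Test compounds were added to cln2 rad14 yeast cultures; inhibition of growth was then determined by comparison with vehicle treatment.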

[5] = NCI Yeast Anticancer Drug Screen. Data for the bub3 strain (AID 167); conditions: S. cerevisiae bub3 mutant strain, at 50.0 µM, hits give high values
Outline: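 Mutant yeast screening strain plus compound; vehicle-treated cultures serve as the 0% inhibition reference.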

[6] = NCI Yeast Anticancer Drug Screen. Data for the mlh1 rad18 strain (AID 175); conditions: S. cerevisiae mlh1 rad18 strain growth inhibition; at 50.0 µM; hits give high values
Outline: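 Inhibition values reflect reduced growth of mutant yeast versus vehicle-treated controls following compound exposure; the mutations affect DNA damage repair.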

Measured: growth inhibition

Cc1cccc(-c2nnc3s/c(=C\c4ccc5c(c4)OCO5)c(=O)n23)c1
inactive: [1] -20.1% | [2] -12.2% | [3] -1.45% | [4] 11.7% | [5] 4.35% | [6] 0.65%

CC1CN(CNC(=O)NCN2CC(C)OC(C)C2)CC(C)O1 (stereo unspecified)
inactive: [1] 15.7% | [2] -3.7% | [3] 24.8% | [4] 11.9% | [5] 0.95% | [6] -0.8%

CCCC(O)C(C)C(O)CC (stereo unspecified)
inactive: [1] -9.85% | [2] -30.4% | [3] -22.2% | [4] -3.45% | [5] 1.4% | [6] -1.45%

Cc1ncc([N+](=O)[O-])n1CCNS(=O)(=O)CCCn1ccnc1[N+](=O)[O-]
inactive: [1] -4.85% | [2] -17.1% | [3] -18.9% | [4] -25.7% | [5] -18.5% | [6] -58.7%

CCCC(C)C(=O)OCCOCC (stereo unspecified)
inactive: [1] 4.55% | [2] 2.8% | [3] -1.5% | [4] -32.4% | [5] 9.3% | [6] 49.9%

CCOC(=O)N1C2CC=CCC1C1(c3ccccc3)OC2(c2ccccc2)c2ccccc21
inactive: [1] -16.7% | [2] -3.95% | [3] -4.6% | [4] 5.05% | [5] -1.05% | [6] -24.1%

CC(=O)Nc1c([N+](=O)[O-])cc(O)cc1[N+](=O)[O-]
inactive: [1] -17.9% | [2] -15.7% | [3] 12.3% | [4] -26.3% | [5] -16.9% | [6] -8.45%

COc1c2c(cc3occ(-c4ccc(CC=C(C)C)cc4)c(=O)c13)OC(C)(C)C=C2
inactive: [1] -3.8% | [2] -11.6% | [3] -3% | [4] -24.8% | [5] -12.4% | [6] -35.5%

CNC(=O)n1cncn1
inactive: [1] -10.6% | [2] 3.35% | [3] -9.75% | [4] 0.1% | [5] -2.2% | [6] -12.7%

c1cncc(CCc2ccncc2)c1
inactive: [1] -18.9% | [2] -60.9% | [3] -27.2% | [4] 12.3% | [5] -14.2% | [6] 18.6%

S=C(S)NCCCn1ccnc1
inactive: [1] -11.8% | [2] 23.8% | [3] -14.8% | [4] -15.9% | [5] -30.7% | [6] -0.8%

CC(c1ccccc1)C(OCc1ccccc1)OCc1ccccc1 (stereo unspecified)
inactive: [1] -17.1% | [2] 9.15% | [3] 4.55% | [4] -36.5% | [5] 22.6% | [6] 1.2%

CC1(CBr)COC(c2ccccc2)(C2CCCCC2)OC1 (stereo unspecified)
inactive: [1] -1.9% | [2] -14.8% | [3] -5.55% | [4] -1.9% | [5] -13.7% | [6] 23.7%

CC(C)(N)C(=O)O
inactive: [1] 1.2% | [2] 24.5% | [3] 24.6% | [4] -10.9% | [5] -12.1% | [6] -6.85%

CCN(c1ccccc1)c1nsc(Cl)n1
inactive: [1] -3.25% | [2] -10.8% | [3] -15.9% | [4] -9.4% | [5] 8.25% | [6] -16%

COc1ccc(C(=O)/C=C/c2ccc(OCCCOc3ccc(/C=C/C(=O)c4ccc(OC)cc4)cc3)cc2)cc1
inactive: [1] -7.3% | [2] -19.9% | [3] 3.6% | [4] -24.6% | [5] -19.9% | [6] -27.4%

C=CCC(=O)OCc1cc2c(cc1Br)OCO2
inactive: [1] -26.8% | [2] -17.2% | [3] -8.35% | [4] -10.6% | [5] 54.5% | [6] 5.85%

Cc1cccc2c(SCCCCCCSc3c4ccccc4nc4c(C)cccc34)c3ccccc3nc12
inactive: [1] -2.25% | [2] -8.1% | [3] -26.7% | [4] -21.5% | [5] -2.7% | [6] 7.05%

O=C(NC12CC3CC(CC(C3)C1)C2)C(=O)c1c[nH]c2ccccc12
inactive: [1] 8.5% | [2] 14.2% | [3] 8.1% | [4] 24.6% | [5] 23.6% | [6] 11.4%

O=C(c1cccs1)N(C(=S)N1CCN(c2ccccc2)CC1)c1ccccc1
inactive: [1] -2.7% | [2] -11.1% | [3] 4.55% | [4] -7.8% | [5] -30.4% | [6] -4.3%

CNC(=O)C(c1ccccc1)C(F)(F)F (stereo unspecified)
inactive: [1] 8.1% | [2] 3.9% | [3] -6.7% | [4] -12.4% | [5] 10.3% | [6] 4.3%

CNc1ncnc2n[nH]nc12
inactive: [1] -10.7% | [2] -0.35% | [3] -12.1% | [4] -23% | [5] -11.6% | [6] 3.45%

COc1ccc(C2C3=C(COC3=O)Oc3cc4c(cc32)OCO4)cc1OC (stereo unspecified)
inactive: [1] -21.5% | [2] -33% | [3] -17.9% | [4] -3.95% | [5] 5.45% | [6] -10.8%

CCCCCCCCCCC#N
inactive: [1] 15.2% | [2] -8.4% | [3] -5.6% | [4] 14.6% | [5] 9.15% | [6] -17.6%

O=C(Nc1cc(-c2ccccc2)[nH]n1)c1ccccc1Cl
inactive: [1] 22.1% | [2] 16.6% | [3] 60.5% | [4] 31.2% | [5] 42.1% | [6] 28.3%

C1CCC2CC(NC3=NCCO3)CCC2C1 (stereo unspecified)
inactive: [1] 8.85% | [2] 21.1% | [3] 0.35% | [4] -7% | [5] 22.2% | [6] -85.6%

CCCCn1[nH]c(=O)ccc1=O
inactive: [1] 16.9% | [2] 7.6% | [3] 1.9% | [4] 11.4% | [5] -8.45% | [6] -3.3%

O=C1NC(N2CCCC(CO)C2)=N/C1=C\c1ccc(O)cc1 (stereo unspecified)
inactive: [1] 13.1% | [2] 2.05% | [3] -15.3% | [4] 33.4% | [5] -9.6% | [6] -31.6%

OCCCNCc1ccncc1
inactive: [1] 22.8% | [2] -15.8% | [3] -14.6% | [4] 33.5% | [5] -16.2% | [6] -3.55%

C=CCOC(=O)Oc1ccc(Cl)cc1Cl
inactive: [1] 9.75% | [2] 0.3% | [3] 3.3% | [4] -10.3% | [5] 21.4% | [6] 18.5%

COc1cc([N+](=O)[O-])c(C(=O)O)c(C(=O)O)c1OC
inactive: [1] 9.8% | [2] -5.55% | [3] 3.7% | [4] -2.2% | [5] 1.7% | [6] 1.15%

N#CCC(=O)NCc1ccncc1
inactive: [1] -13.8% | [2] -50.4% | [3] -24.7% | [4] 7.85% | [5] -41% | [6] -13.1%

N=C(N)Cn1cnc2ccccc21
inactive: [1] -13.7% | [2] -10.3% | [3] -9.65% | [4] 14.9% | [5] 3.8% | [6] -18.4%

Oc1cccc2ccc(Br)nc12
inactive: [1] -10.1% | [2] 15.2% | [3] 7.25% | [4] 4.9% | [5] 5.45% | [6] -3.25%

c1ccc(-c2ccc(-c3ccccc3)c3nonc23)cc1
inactive: [1] -32.2% | [2] -2.25% | [3] -13.5% | [4] 23.4% | [5] 27.4% | [6] -4.45%

CCOC(=O)c1cc2ccccc2oc1=O
inactive: [1] -15.2% | [2] 0.3% | [3] -8.75% | [4] 16.4% | [5] 9.25% | [6] 3.9%

FC(F)(F)C1(C(F)(F)F)OS2(OC(C(F)(F)F)(C(F)(F)F)c3ccccc32)c2ccccc21
inactive: [1] 0.5% | [2] 3.4% | [3] 3.3% | [4] -22.9% | [5] -1.1% | [6] -5.1%

CCCSc1n[nH]c(=S)c2nc[nH]c12
inactive: [1] -2% | [2] -24.3% | [3] -14.8% | [4] -5.5% | [5] -21.8% | [6] -1.15%

CC(=O)CC(=O)Nc1ccc(NC(=O)CC(C)=O)cc1
inactive: [1] -13.5% | [2] -30.9% | [3] -21.1% | [4] -0.55% | [5] -23.5% | [6] -15.9%

CC(/C=C/C(=O)c1ccccc1)=C\C=N\N(C)c1ccccc1
inactive: [1] 17.2% | [2] 2.8% | [3] -1.05% | [4] -40.8% | [5] 4.95% | [6] 1.5%

CC1CC(c2ccccc2)Nc2nc3ccccc3n21 (stereo unspecified)
inactive: [1] 5.65% | [2] 3.45% | [3] -4.7% | [4] 7.95% | [5] 5.65% | [6] -14.3%
